USP17 inh – inhibitors of human USP17 deubiquitinase; purified USP17, Ub-rhodamine cleavage fluorescence, 3 h; inhibition, % at 50 µM; 6.5% of 47,000 active
Target sequence (A8MUK1 whole entry, looked up): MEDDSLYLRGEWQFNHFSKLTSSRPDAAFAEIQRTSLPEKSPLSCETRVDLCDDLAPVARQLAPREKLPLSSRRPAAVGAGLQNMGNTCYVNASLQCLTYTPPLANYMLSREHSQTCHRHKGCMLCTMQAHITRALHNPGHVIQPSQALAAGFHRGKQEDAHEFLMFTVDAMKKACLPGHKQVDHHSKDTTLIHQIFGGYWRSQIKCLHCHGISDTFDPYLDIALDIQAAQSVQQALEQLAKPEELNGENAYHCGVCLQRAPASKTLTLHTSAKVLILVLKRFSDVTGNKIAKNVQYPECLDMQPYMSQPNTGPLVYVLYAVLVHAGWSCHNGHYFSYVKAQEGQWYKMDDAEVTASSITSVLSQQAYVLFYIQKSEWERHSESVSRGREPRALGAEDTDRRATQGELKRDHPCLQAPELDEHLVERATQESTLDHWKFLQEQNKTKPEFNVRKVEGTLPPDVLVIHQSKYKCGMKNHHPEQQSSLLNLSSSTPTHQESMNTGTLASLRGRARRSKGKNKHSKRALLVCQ
USP8 inh – inhibitors of human USP8 deubiquitinase. 4.2% of 47,000 active. AID 1645853. purified USP8, Ub-rhodamine cleavage fluorescence, 30 min. inhibition, % at 20 µM
USP30 block – human USP30 deubiquitinase inhibition | Q70CQ3 | purified USP30, Ub-rhodamine cleavage fluorescence | inhibition, % at 25 µM | 5.3% of 47,000 active | AID 1645860
The depositor's hits bear a star. Compounds with a hit are over-represented: about 12% of the library has one in this group of screens. No stated cut-off is given here; in the data, active means inhibition above about 30%; inactive means the rest.

COC(=O)c1ccc(OC(=O)C(NS(=O)(=O)c2ccc3c(c2)OCCO3)C(C)C)cc1 (configuration not stated) was read as USP17 inh -0.4, USP8 inh -29.8 and USP30 block -60.3.
`COc1ccccc1-n1ccn2cc(-c3ccc4c(c3)OCO4)nc2c1=O` gave USP17 inh -0.7, USP8 inh 0.3 and USP30 block -1.6.
For Cc1sc2ccn(C)c(=O)c2c1C(=O)NC1CCCC1 the results were USP17 inh 61.8*, USP8 inh 93.7* and USP30 block 3.2.
COc1cccc(CNC(=O)c2ccc3nc(N4CCOCC4)sc3c2)c1OC was read as USP17 inh -2.7, USP8 inh -49.3 and USP30 block -7.1.
For Cc1ccc(-c2noc(Cn3c(=O)[nH]c4cc5c(cc4c3=O)OCO5)n2)cc1 the results were USP17 inh 2.3, USP8 inh 55.0* and USP30 block -31.6.
For CCn1cc(S(=O)(=O)NCc2cc(F)cc(F)c2)c2cccnc21 the results were USP17 inh 37.2*, USP8 inh 48.3* and USP30 block -43.7.
`O=C(N1CCC2(CC1)CC2)C1(c2ccc(F)cc2)CCOCC1` gave USP17 inh -0.1, USP8 inh 6.8 and USP30 block -0.9.
For COc1cccc(C(=O)Nc2cnc(-c3ccccc3)nc2)c1 the results were USP17 inh 3.6, USP8 inh 3.3 and USP30 block 1.3.
`Cn1c(CCN2CCN(c3ccccn3)CC2)nc2cc(NC(=O)c3ccccc3)ccc21` gave USP17 inh -4.3, USP8 inh 7.5 and USP30 block 10.1.
COc1ccc(C(C)=O)cc1Cn1c(=O)c2c(ncn2C2CCCC2)n(Cc2ccccc2)c1=O was read as USP17 inh -1.1, USP8 inh -6.7 and USP30 block -25.8.
For Cc1cc(C)cc(-n2ccn3c(CCC(=O)NC4CC4)nnc3c2=O)c1 the results were USP17 inh 7.5, USP8 inh 1.3 and USP30 block 8.3.
Cc1c(C(=O)NCC2CCCCC2)cnn1-c1ccccc1F was read as USP17 inh 11.5, USP8 inh 7.9 and USP30 block -7.6.
Screening COc1ccc(NC(=O)CN2CCCc3ccccc32)c(OC)c1 returned USP17 inh 2.7, USP8 inh -3.2 and USP30 block -13.3.
CN1C[C@@]23CN(C(=O)c4cnccn4)C[C@@H](C[C@@H]2S1(=O)=O)O3 was read as USP17 inh 11.4, USP8 inh 6.3 and USP30 block 32.4*.
Screening O=C(Nc1ccc(N2CCN(Cc3ccccc3)C2=O)nc1)C1CCC1 returned USP17 inh 9.4, USP8 inh 19.2 and USP30 block 16.7.
Screening CCN1CCN(c2ccc(-c3nc(-c4cccc(C)c4)no3)cn2)CC1 returned USP17 inh -3.4, USP8 inh 0.2 and USP30 block -1.2.
For Cc1ccc(NC(=O)CNc2ccccc2N2CCOCC2)cc1S(=O)(=O)N(C)C the results were USP17 inh 5.3, USP8 inh -0.8 and USP30 block 14.9.
Screening COC(=O)c1ccccc1NC(=O)c1ccc(S(=O)(=O)N2CCCC2)cc1 returned USP17 inh 15.5, USP8 inh 1.5 and USP30 block 42.6*.
`O=C(COc1ccc(C(=O)c2ccccc2)cc1)Nc1cccnc1` gave USP17 inh -26.1, USP8 inh -7.7 and USP30 block -22.3.
Screening Cc1c(-c2noc(-c3ccccn3)n2)nnn1-c1ccc(F)cc1 returned USP17 inh 71.7*, USP8 inh -3.6 and USP30 block 60.5*.
Cc1cc2nc(N3CCOCC3)n(CC(=O)Nc3cccc(F)c3)c(=O)c2n1C was read as USP17 inh 38.1*, USP8 inh 18.7 and USP30 block 12.9.
For O=C(CC1CC1)N1C[C@H](OCc2cccnc2)[C@H]2COC[C@H]21 the results were USP17 inh 0.1, USP8 inh -5.7 and USP30 block -5.9.
`Cc1cc2nc(N3CCN(C(=O)c4ccccc4)CC3)c3ccccc3n2n1` gave USP17 inh 16.2, USP8 inh 1.5 and USP30 block 33.8*.
CCN1CCN(c2ccc(S(=O)(=O)N3CCCCC3)cc2NC(=O)/C=C/c2ccccc2)CC1 was read as USP17 inh 1.7, USP8 inh 5.1 and USP30 block -20.9.
For COc1cccc(CC(=O)Nc2ccc3nc(C)sc3c2)c1 the results were USP17 inh -10.3, USP8 inh -16.4 and USP30 block -12.3.
For Cc1ccc(NC(=O)CSC2=NC3(CCCC3)Nc3ccccc32)cc1 the results were USP17 inh -8.1, USP8 inh -39.2 and USP30 block -128.8.
For Cn1c(=O)n([C@@H](Cc2ccccc2)C(=O)N2CCCCC2)c(=O)c2ccccc21 the results were USP17 inh -15.3, USP8 inh -15.6 and USP30 block -3.1.
`COc1cccc(NC(=O)CN2CCC(c3nc4ccccc4[nH]3)CC2)c1` gave USP17 inh -9.0, USP8 inh 0.0 and USP30 block -49.4.
For CC(=O)Nc1ccc(S(=O)(=O)N2CCCC(C(=O)Nc3cccc4ccccc34)C2)cc1 (configuration not stated) the results were USP17 inh 25.5, USP8 inh 1.2 and USP30 block 55.7*.
`COc1cc(/C=C/C(=O)Nc2nnc(C3CC3)s2)cc(OC)c1OC` gave USP17 inh 0.3, USP8 inh 7.6 and USP30 block -3.1.
For CC1CCc2c(sc3ncnc(NC4CC4)c23)C1 (configuration not stated) the results were USP17 inh 9.6, USP8 inh 15.4 and USP30 block 22.2.
O=C(c1ccc2c(c1)CCN2C(=O)C1CC1)N1CCCC1 was read as USP17 inh -1.2, USP8 inh 7.5 and USP30 block 2.4.
Screening CC(C)NC(=O)Cn1cccc1-c1nc(-c2ccc(F)cc2)no1 returned USP17 inh 5.2, USP8 inh 6.7 and USP30 block 16.0.
`Cn1nc(-c2ccccc2)c(COC(=O)c2ccc([N+](=O)[O-])cc2)c1Cl` gave USP17 inh 59.5*, USP8 inh 4.8 and USP30 block 11.2.
`CCc1nnc(-c2ccc3ccn(CC(=O)N4CCN(c5ccccn5)CC4)c3c2)o1` gave USP17 inh 75.9*, USP8 inh 91.9* and USP30 block 38.6*.
For CC(C)C(=O)N(Cc1ccc(-c2ccc(F)cc2)o1)C1CCS(=O)(=O)C1 (configuration not stated) the results were USP17 inh -5.5, USP8 inh 0.2 and USP30 block -31.4.
Screening COc1ccc(-c2cc(C(=O)N3CCn4nc(C)nc4C3)[nH]n2)cc1 returned USP17 inh -12.1, USP8 inh -3.8 and USP30 block -26.3.
CCOc1ccc(NC(=O)CNc2nc(Nc3ccc(OC)cc3)nc(Nc3ccc(OC)cc3)n2)cc1 was read as USP17 inh 57.5*, USP8 inh 10.4 and USP30 block 68.7*.
For COc1ccccc1/C=C/C(=O)Nc1nc2n(n1)C(c1ccc(Cl)cc1)CC(=O)N2 (configuration not stated) the results were USP17 inh 43.9*, USP8 inh -16.4 and USP30 block 38.8*.

Compound activity as filed in PubChem BioAssay.
